Assay type in all cases: functional
In test [1] the target is Solute carrier family 2, facilitated glucose transporter member 1 (Homo sapiens) (UniProt P11166). Description: ST_JUDE_LEISH: Cytotoxicity at 2uM final concentration against transgenic Leishmania Mexicana promastigotes LmGLUT1 that are glucose transport deficient and complemented with the human glucose transporter GLUT1. Activity is measured by DNA content using SYBR green in vitro.

Test [2] addresses Hexose transporter 1 (Plasmodium falciparum) (UniProt O97467). Nature of the test: ST_JUDE_LEISH: Cytotoxicity at 2uM final concentration against transgenic Leishmania Mexicana promastigotes LmPfHT that are glucose transport deficient and complemented with the Plasmodium falciparum hexose transporter. Activity is measured by DNA content using SYBR green in vitro.
For test [3], the target named is Glucose transporter (Leishmania mexicana) (UniProt O61059). Nature of the test: ST_JUDE_LEISH: Cytotoxicity at 2uM final concentration against transgenic Leishmania Mexicana promastigotes LmGT2 that are glucose transport deficient and complemented with the L. Mexicana glucose transporter 2. Activity is measured by DNA content using SYBR green in vitro.

Each structure is given as a SMILES string.

Broadly, the inhibition is the relative decrease from the control value, in per cent.

Sequence of Solute carrier family 2, facilitated glucose transporter member 1 (Homo sapiens) (P11166 whole entry): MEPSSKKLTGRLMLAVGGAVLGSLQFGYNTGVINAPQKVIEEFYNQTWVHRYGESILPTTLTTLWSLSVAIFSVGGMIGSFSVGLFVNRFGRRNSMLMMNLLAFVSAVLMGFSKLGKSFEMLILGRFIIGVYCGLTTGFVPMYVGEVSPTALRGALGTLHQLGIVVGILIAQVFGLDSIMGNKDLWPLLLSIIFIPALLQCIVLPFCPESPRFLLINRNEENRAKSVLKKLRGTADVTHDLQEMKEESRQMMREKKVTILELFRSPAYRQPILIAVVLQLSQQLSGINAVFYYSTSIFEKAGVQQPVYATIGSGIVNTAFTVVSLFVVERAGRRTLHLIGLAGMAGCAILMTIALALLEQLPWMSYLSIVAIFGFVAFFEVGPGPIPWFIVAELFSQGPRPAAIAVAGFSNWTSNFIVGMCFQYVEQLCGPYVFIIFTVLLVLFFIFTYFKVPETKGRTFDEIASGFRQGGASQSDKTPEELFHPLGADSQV

With `COc1cc2nc(C)nc(Nc3ccc4c(ccn4Cc4ccccc4)c3)c2cc1OC`, the inhibition in test [1] came out at 5.04%; in test [2] it was 5.91%; in test [3], 5.53%.
For `CC(C)N1CCN(C(CN2CCN(CCCOc3ccc4nonc4c3)CC2)c2ccc(F)cc2)CC1` (configuration not stated), the inhibition was -0.47% in test [1], -1.18% in test [2] and -1.91% in test [3].
In the same order, the values of `N=C(N)Nc1nc(-c2ccc(NCc3ccc(CNc4cccc(-c5csc(NC(=N)N)n5)c4)cc3)cc2)cs1` are 0.36%, 1.69% and 1.12%.
In the same order, the values of `CN1CCN(c2ccnc3ccc(NC(=O)Nc4cccc5c(Br)cccc45)cc23)CC1` are 0.91%, 3.33% and 2.86%.
In the same order, the values of `CC(C)(CNC(=O)[C@@H]1CCCN(CCOc2ccc(Cl)cc2)C1)c1nc(-c2ccc(Cl)c(O)c2)c(-c2ccncc2)[nH]1` are -1.34%, 2.16% and 0.11%.
For the compound `Cc1cccc2nc(-c3cccc(-c4ccc(NC(=O)Nc5cccc(C#N)c5)cc4)c3)[nH]c12`, the inhibition in test [1] was 2.14%; in test [2] it was 2.03%; in test [3], -1.2%.
On the same counts, the results for `Cc1noc(C)c1-c1ccc2c(Nc3ccc(C(F)(F)F)cc3)c(C(N)=O)cnc2c1` are 3.49%, 3.21% and -3.02%.
In the same order, the values of `Cc1nc(N/C(N)=N/C(=O)NC2CCCCC2)nc2ccccc12` are 7.72%, 5.72% and 6.66%.
On the same counts, the results for `CC(C)CC(=O)N1CCNC[C@@H]1C(=O)NC1CC1` are 1.66%, 1.41% and -0.37%.
`Oc1ccc(CCNCCCCCCNCCc2ccc(-c3ccccc3)cc2)cc1O`: the inhibition is 1.33% in test [1], 1.69% in test [2] and 1.57% in test [3].
In the same order, the values of `Oc1ccc(Cl)cc1Nc1nc(C(F)(F)F)nc2ccccc12` are 1.75%, 1.98% and 2.23%.
As to `CN(C)CCNCc1ccc(-c2ccc3c(Nc4ccc(F)cc4Cl)ccnc3c2)o1`, the inhibition in test [1] is 4.19%; in test [2], 6.24%; in test [3], -0.47%.
As to `COCCN1CCC(CN(C)CC(C)(C)c2nc(-c3ccc(Cl)c(O)c3)c(-c3ccncc3)[nH]2)CC1`, the inhibition turned out to be 2.73% in test [1], 5.16% in test [2] and 0.55% in test [3].
As for `CCCCOP(=O)(COc1ccc(CCN(CC(O)COc2cccc3[nH]c4ccccc4c23)CC(O)COc2cccc3[nH]c4ccccc4c23)cc1)C1CCCCC1` (configuration not stated), the results for the inhibition in test [1], in test [2] and in test [3] were 3.64%, 0.57% and 0.82%, respectively.
With `CCOc1ccc2[nH]c(C)cc(=NN=Cc3ccccc3Cl)c2c1`, the figures for the inhibition in test [1], in test [2] and in test [3] were 12.3%, 8.94% and 5.71%, respectively.
On the same counts, the results for `Nc1cccc(CNCc2cccc(-c3ccc(-c4nc5cc(C(F)(F)F)ccc5[nH]4)cc3)c2)c1` are 4.8%, 6.83% and 3.77%.
In the same order, the values of `COc1ccccc1C1CCN(C2CCC(NC(=O)/C=C/c3ccc4c(c3)OC(F)(F)O4)CC2)CC1` (configuration not stated) are 4.33%, 4.26% and 1.28%.
On the same counts, the results for `CCCCCn1c(Sc2ccc(C#N)c([N+](=O)[O-])c2)nnc1-c1cc(OC)cc(OC)c1` are 13%, 10.4% and 9.25%.
Consider `COc1cccc(C(=O)Nc2sc3c(c2C(N)=O)CCCC3)c1OC`, for which the inhibition came out at 0.25% in test [1], 8.04% in test [2] and 12.7% in test [3].
In the same order, the values of `CCCc1cc2c3c(N)nc(N)nc3ccc2n1C(CC)CC` are 46.3%, 54.9% and 42.6%.
In the case of `O=C(Nc1cccc(CN2CCCN(Cc3cccc(Cl)c3)CC2)c1)c1ccc(-c2ccccc2)cc1`, the inhibition in test [1] amounted to 4.82%; in test [2], 4.23%; in test [3], 0.66%.
On the same counts, the results for `OC1CCCN(Cc2ccc(-c3ccc(-c4nc5cc(F)ccc5[nH]4)s3)cc2)C1` (configuration not stated) are 3.05%, 2.51% and 1.76%.
On the same counts, the results for `CN1CCC(NCc2ccc(-c3cccc(-c4nc5ccccc5[nH]4)c3)cc2)CC1` are 1.67%, 2.05% and 1.64%.
On the same counts, the results for `CCC(C)NC(=O)Nc1cccc(-c2cccc(-c3nc4cccc(C)c4[nH]3)c2)c1` (configuration not stated) are -1.54%, -0.37% and 11.5%.
For `CC1CC(C)CN(CCCNc2ccc(C(=O)Nc3ccc(C(F)(F)F)cc3)cc2[N+](=O)[O-])C1` (configuration not stated), the inhibition in test [1] stood at 3.92%; in test [2], 0.64%; in test [3] it was 1.47%.
On the same counts, the results for `CCOc1ccccc1CCNCC1CCN(CC2CCCCC2)CC1` are 1.97%, -2.9% and 2.88%.
In the same order, the values of `O=C(/C=C/c1ccc(Cl)c(Cl)c1)NCCCCCN1CCC(NC(=S)Nc2ccc(Cl)c(Cl)c2)CC1` are 4.99%, 5.09% and 3.5%.
On the same counts, the results for `CC(C)N(CC(=O)c1ccc(O)c(C(=O)O)c1)Cc1ccccc1` are 3.53%, 3.51% and 1.67%.
For the compound `COc1cc(OC)cc(-c2nn(-c3ccc([N+](=O)[O-])cc3Cl)c(=S)n2CC2CCCO2)c1` (configuration not stated), the inhibition in test [1] is 3.14%; in test [2], -3.05%; in test [3] it was 2.53%.
On the same counts, the results for `CN1CCN(c2ccnc3ccc(NC(=O)Nc4ccc(-c5ccccc5)cc4)cc23)CC1` are 3.26%, 2.25% and 2.96%.
Take `CS(=O)(=O)c1ccccc1CNC(=O)c1ccc(-c2ccc(-c3nc4cc(C(F)(F)F)ccc4[nH]3)s2)cc1`: the figures for the inhibition in test [1], in test [2] and in test [3] were 7.56%, 2.99% and 0.84%, respectively.
On the same counts, the results for `NS(=O)(=O)c1cccc(Nc2nccc(-c3c(-c4cccc(NC(=O)c5c(F)cccc5F)c4)nn4ccccc34)n2)c1` are 2.78%, 7.67% and 1.61%.
In the same order, the values of `COc1cc(OC)cc(-c2nc3ccc(OCCN(C)C)c(C#N)c3[nH]2)c1` are 0.95%, 4.09% and 2.21%.
On to `CN(C)[C@@H]1C(O)=C(C(N)=O)C(=O)[C@@]2(O)C(O)=C3C(=O)c4c(O)ccc(C#Cc5ccccn5)c4C[C@H]3C[C@@H]12`, for which the inhibition in test [1] was 1.83%; in test [2], -0.62%; in test [3], 0.74%.

The values are drawn from ChEMBL document CHEMBL3433997, “St. Jude Leishmania screening dataset” (2016).
